Compound activity as filed in PubChem.
D3 antag: blocks the human D3 dopamine receptor. P35462. D3R cells, DiscoveRx beta-arrestin luminescence, antagonist mode; hits give low values. max response, negative = inhibition, %. actives 2.5% (n = 360,000); in the data active = max response below about -50%; inconclusive = no clear call, values can overlap the other calls; note: % is set by controls: 0 for no effect and ±100 for the full control effect
Target sequence (P35462 whole entry, looked up): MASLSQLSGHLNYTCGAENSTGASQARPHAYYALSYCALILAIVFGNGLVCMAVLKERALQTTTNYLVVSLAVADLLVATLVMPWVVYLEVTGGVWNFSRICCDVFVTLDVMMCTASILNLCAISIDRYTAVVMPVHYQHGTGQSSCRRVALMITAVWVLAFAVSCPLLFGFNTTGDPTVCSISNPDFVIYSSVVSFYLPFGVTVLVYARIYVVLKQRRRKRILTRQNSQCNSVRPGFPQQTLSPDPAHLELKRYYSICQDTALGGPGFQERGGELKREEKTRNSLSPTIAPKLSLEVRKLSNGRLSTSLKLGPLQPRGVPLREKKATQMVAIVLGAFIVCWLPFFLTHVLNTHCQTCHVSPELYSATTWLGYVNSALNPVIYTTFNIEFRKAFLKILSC
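Cells plated overnight at 1500 cells/well, then exposed to library compounds with dopamine controls for 90 minutes at 37 degrees C. DiscoveRx reagent added for 30–60 minutes at room temperature; luminescence read, quantitative HTS format.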
D3 ag: activates the human D3 dopamine receptor. P35462. D3R DiscoveRx beta-arrestin cells, luminescence, 90 min. max activation, %. actives 0.58% (n = 410,000). AID 652048; in the data active = max activation above about 30%; note: 0% is about no effect
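Agonist mode: compounds and dopamine controls were applied to plated cells for 90 min at 37 degrees C after an overnight attachment at 1500 cells/well. Luminescent read-out followed 30 - 60 minutes at room temperature with DiscoveRx detection reagent.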
RGS4 inhibitor: blocks human RGS4-accelerated GTP hydrolysis; P49798; Transcreener GDP fluorescence polarization, RGS4-accelerated GTP hydrolysis; Potency, µM (titrated, usually from 114 µM), without a hit: at the top dose activity change, negative = inhibition, most hits filed as inhibitors; actives 0.039% (n = 390,000); active = well fitted inhibition curve with a large enough effect; inconclusive = small, poorly fitted or top-dose-only effect; inactive = no such curve, though single readings can be large or run the other way; note: potency is the fitted concentration of half-maximal effect; % is set by controls: 0 for no effect and ±100 for the full control effect; nearly all actives have a fitted effect of over 75% in size
Target sequence (P49798 whole entry, looked up): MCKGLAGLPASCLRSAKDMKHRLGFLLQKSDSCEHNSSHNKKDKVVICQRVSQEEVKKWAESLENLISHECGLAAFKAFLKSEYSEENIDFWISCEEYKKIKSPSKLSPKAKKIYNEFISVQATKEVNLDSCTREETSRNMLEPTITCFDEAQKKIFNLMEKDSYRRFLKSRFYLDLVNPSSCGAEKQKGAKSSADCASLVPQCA
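MLSMR compounds (23 nl, pin-transferred) preincubated 10 min at room temperature with a 500nM (2x) first reagent, then RGS4 at 900nM (2x) plus Transcreener GDP mix added; fluorescence polarization (620/688 nm) read before and after 90 min at 30 °C.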
uPA surface inh: blocks generation of uPA at the cell surface | cell surface uPA generation assay, qHTS | Potency, µM (doses to about 38.3 µM), for inactives: at the highest dose activity change, negative = inhibition, actives largely listed as inhibitors | actives 0.31% (n = 330,000); active = well fitted inhibition curve with a large enough effect; inconclusive = small, poorly fitted or top-dose-only effect; inactive = no such curve, though single readings can be large or run the other way; tested in mouse RAW 264.7 cells; note: potency is the fitted concentration of half-maximal effect; % is set by controls: 0 for no effect and ±100 for the full control effect; nearly all actives have a fitted effect of over 55% in size
An asterisk follows results filed as active; u = inconclusive; x = no result given; [ ] = remark or other dose. Rows were chosen to be rich in hits. Some 3.1% of all compounds tested hit in one or more screens of this group.

SMILES | D3 antag | D3 ag | RGS4 inhibitor | uPA surface inh
C=CCNCCCCOc1ccc(C)cc1[N+](=O)[O-] | -82* | 1 | -31% | -1%
O=C(NC(=S)Nc1ccc(-c2ccccc2)cc1)c1ccccc1 | -23 | -11 | -33% | 5%
COc1cccc(CN2CCN(Cc3cccc4c3OCO4)CC2CCO)c1 (configuration not stated) | u | -10 | -14% | 4%
Cc1ccc2cc(C#N)c(N3CCN(C)CC3)nc2c1 | -82* | -19 | 28% | -3%
Cc1ccccc1C(=O)NC1CC2CCC(C1)N2Cc1ccccc1 (configuration not stated) | -86* | -17 | 4% | 4%
COc1ccc(N(CC(=O)Nc2c(C)n(C)n(-c3ccccc3)c2=O)S(=O)(=O)c2ccc(C)cc2)cc1OC | -111* | 5 | 10% | 2%
CCOC(=O)c1cnc2ccc(OCC)cc2c1N1CCN(c2ccccc2OC)CC1 | 69 | 34* | -3%[11.4 µM] | 8%
COc1cc(SC)ccc1C(=O)NCCOc1c(C)cc(C)cc1C | -83* | -3 | -8% | -3%
Cc1cc(F)ccc1N1CCC(N2CCN(C(C)C)C(CCO)C2)CC1 (configuration not stated) | -53* | -16 | -40% | 13%
O=C(CCCCN1CCCCC1)c1ccccc1 | -27 | -19 | -2% | 2%
c1ccc(-c2ccccc2OCCN2CCCC2)cc1 | -63* | -23 | -20% | 2%
COC(=O)C1=C(c2ccccc2)c2ccccc2S(=O)(=O)N1CC(=O)Nc1cccc(C(C)=O)c1 | x | -6 | 11% | x
COc1ccccc1C(CNc1ncnc2sc(C)c(C)c12)N(C)C (configuration not stated) | -5 | -12 | -28% | -3%
CC(=O)Nc1ccc(Sc2ncccc2C(=O)Nc2cc(Cl)cc(Cl)c2)cn1 | -52* | -33 | -10% | -1%
Cn1nccc1/C=C(/C#N)S(=O)(=O)c1ccccc1 | -56* | 1 | -93%[56.9 µM] | 2%
O=S(=O)(NCc1ccc(F)cc1)c1ccc(N2CCCCS2(=O)=O)cc1 | x | -3 | 36% | x
Cc1cc(C)c(C)c(OCCNCc2ccccc2)c1 | -77* | -12 | -1% | -2%
CS(=O)(=O)c1ccc(Nc2nc(C(N)Cc3ccc(Cl)cc3)cs2)cc1 (configuration not stated) | 0 | -5 | x | x
N#Cc1nc(-c2cccs2)oc1N1CCN(Cc2ccccc2)CC1 | -75* | -43 | -5% | -3%
COc1cc(CN2CCC(C(=O)NC(c3ccccc3)c3ccsc3)CC2)cc(OC)c1 (configuration not stated) | u | -19 | x | x
C/C(=N/OC(=O)c1c(-c2ccccc2Cl)noc1C)c1cnccn1 | 64 | -4 | -3% | -7%
CCOC(=O)C1=CCN(S(=O)(=O)c2cccc(Cl)c2)C1c1cccc(C)c1 (configuration not stated) | 17 | -6 | x | x
CC(=O)Nc1sc2c(c1-c1nc3ccccc3s1)CCN(C(C)C)C2 | -116* | -10 | -17% | u
O=C(CN1CCCCC1)c1c[nH]c2ccccc12 | 7 | 0 | 1% | 20%
Cc1[nH]nc2c1C1(CCN(Cc3ccccc3)CC1)C(C#N)=C(N)O2 | 0 | 1 | 9%[11.4 µM] | -2%
SMILES | D3 antag | D3 ag | RGS4 inhibitor | uPA surface inh
Cc1cc(C)c(NC(=O)COC(=O)c2cccc3c2C(=O)c2ccccc2C3=O)c(C)c1 | 35 | 32* | 12% | -17%
CCCCCC(O)C=CC1C(O)CC(O)C1CC=CCCCC(=O)O (configuration not stated) | 37 | 7 | x | x
Cc1nc(N2C(=O)c3oc4ccccc4c(=O)c3C2c2ccccc2F)sc1C (configuration not stated) | x | 6 | -5% | x
O=C(Nc1ccc2oc(-c3ccncc3)nc2c1)c1c(F)c(F)c(F)c(F)c1F | -66* | -16 | 4%[11.4 µM] | -6%
O=S(=O)(c1ccccc1)c1nc(-c2ccccc2)oc1N1CCN(c2cccc(Cl)c2)CC1 | x | -2 | 18% | x
O=C(Cn1cc(COc2ccc(Cl)c(Cl)c2)nn1)NS(=O)(=O)c1ccccc1C(F)(F)F | -67* | -5 | x | x
CC1=CC(=O)C=CC1=Nc1ccc(N(C)C)cc1 | -51* | -11 | x | x
CCCOc1cccc(C2c3c(-c4ccccc4O)n[nH]c3C(=O)N2Cc2ccco2)c1 (configuration not stated) | x | 3 | -16% | x
CCOc1ccc(CCNC(=O)CN2C(=O)COc3ccc(S(=O)(=O)N4CCC(C)CC4)cc32)cc1 | x | 4 | -5% | x
Clc1ccc(-c2nc(-c3ccccn3)no2)cc1Cl | -11 | 4 | -32% | -21%
Cn1c(C=O)c(-c2ccc3cc[nH]c3c2)c2ccccc21 | 15 | 31* | -13% | -3%
CCOc1ccc(CCN2C(=S)N([C@@H](Cc3ccc(O)cc3)CN3CCC[C@@H]3CN3C(=S)NC[C@@H]3CC(C)C)C[C@@H]2Cc2ccc(O)cc2)cc1 | -80* | -20 | x | x
O=C1/C(=C\c2ccc(O)c(O)c2)SC(=S)N1Cc1ccccc1 | u | -3 | -44% | -12%
COc1ccc(CCNCCC(c2ccccc2)c2ccccc2)cc1OC | -29 | 0 | x | x
CCCN(CCO)Cc1ccc(Cl)c(Cl)c1 | -59* | -32 | 11% | 9%
O=C(O)Cn1c(SCc2ccccc2)nc2ccccc21 | -53* | 4 | -8% | 14%
Cc1cc(S(=O)(=O)NCc2ccc(N3CCN(C)CC3)cc2)c(C)s1 | -63* | -11 | -2% | -2%
CCOc1ccc(CNC(=O)c2ccc3c(c2)N(CC)CCS3)cc1 | -67* | -13 | -15% | 7%
CC(=O)c1c(C)[nH]c(C(=O)OCC(=O)NCC(C)C)c1C | 10 | 3 | -16% | -5%
CCc1ccc(S(=O)(=O)NCc2ccc3c(c2)CCN3C(=O)c2ccc(C)cc2)cc1 | x | 4 | 39% | x
CC(C)n1[nH]c2ccccc2c1=O | -66* | -16 | x | x
O=C(c1ccc(Cl)c(Cl)c1)N1CCN(c2ccccn2)CC1 | -11 | 1 | 17% | -1%
Cc1nn2c(=O)cc(COc3ccc(/C=C(\C#N)C(=O)Nc4ccc(F)cc4)cc3)nc2s1 | x | 78* | -38% | x
CCCCN(CC)S(=O)(=O)c1ccc(C(=O)Nc2nnc(-c3cccs3)o2)cc1 | -57* | 1 | 5%[11.4 µM] | -7%
Cc1ccc(NC(=O)Cn2nc(C)c([N+](=O)[O-])c2C)cc1Cl | -55* | -14 | 1% | 0%
SMILES | D3 antag | D3 ag | RGS4 inhibitor | uPA surface inh
O=C(O)c1ccc(N=N/C(=N\Nc2ccc(C(=O)O)cc2)c2ccccc2)cc1 | -53* | -29 | 11% | -16%
NC(=O)CCN1CCN(CCOC2Cc3cc(Cl)ccc3Sc3ccccc32)CC1 (configuration not stated) | -86* | -6 | 7% | 0%
Cc1ccc2cc(C#N)c(NCCNC(=S)NCCCN(C)C)nc2c1C | -22 | -2 | 18% | 10µM*
Cc1ccc(C)c(N2CCN(C(=O)C3CCN(S(=O)(=O)c4cn(C)cn4)CC3)CC2)c1 | x | -1 | 12% | x
CCCN(CC(=O)Nc1ccc(Cl)cc1Cl)C(=O)CC(NC(C)=O)c1ccccc1 (configuration not stated) | u | -40 | 26% | -4%
CCCOc1ccc(CNC(=O)C(CC)n2nc(C)c3sc4ccccc4c3c2=O)cc1 (configuration not stated) | x | 5 | -9% | x
O=C1CSC(=S)N1c1cccc(F)c1 | 4 | 8 | -14% | u
